Assay results published in PubChem BioAssay (NCATS).
Results filed as inconclusive are left out. Where a call stands in place of a potency, no number is given. The source made the active and inactive calls. Unless noted, calls follow the shape of the dose curve; as a rule, active = well fitted inhibition curve with a large enough effect; inconclusive = small, poorly fitted or top-dose-only effect; inactive = no such curve, though single readings can be large or run the other way.

Key:
[1] = target: Aldehyde dehydrogenase, mitochondrial (Homo sapiens) (UniProt P05091); test: qHTS for Inhibitors of the Aldehyde Dehydrogenase Family (ALDH2) Confirmatory screens (AID 2061303; active = well fitted inhibition curve with a large enough effect; title and protocol of this record describe different tests; also: nearly all actives have a fitted effect of over 45% in size; also: potency is read from the fitted curve at half-maximal effect)
[2] = qHTS for Inhibitors of the Aldehyde Dehydrogenase Family (ALDH1A2, ALDH1A3, ALDH2, ALDH3A1) (AID 2061307); also: nearly all actives have a fitted effect of over 50% in size; as to potency: test system not described further here; potency is read from the fitted curve at half-maximal effect
[3] = target: Retinaldehyde dehydrogenase 3 (Homo sapiens) (UniProt P47895); test: qHTS for Inhibitors of the Aldehyde Dehydrogenase Family (ALDH1A3) Confirmatory screens (AID 2061311); also: nearly all actives have a fitted effect of over 60% in size; also: potency is read from the fitted curve at half-maximal effect
[4] = target: Retinal dehydrogenase 2 (Homo sapiens) (UniProt O94788); test: qHTS for Inhibitors of the Aldehyde Dehydrogenase Family (ALDH1A2) Confirmation screens (AID 2061314); also: nearly all actives have a fitted effect of over 65% in size; also: potency is read from the fitted curve at half-maximal effect
[5] = target: Retinaldehyde dehydrogenase 3 (Homo sapiens) (UniProt P47895); test: qHTS for Inhibitors of the Aldehyde Dehydrogenase Family (ALDH1A3) Primary screen (AID 2061315)
[6] = target: Aldehyde dehydrogenase 1A1 (Homo sapiens) (UniProt P00352); test: qHTS for Inhibitors of the Aldehyde Dehydrogenase Family (ALDH1A1) Confirmatory screens (AID 2061316); also: nearly all actives have a fitted effect of over 65% in size; also: potency is read from the fitted curve at half-maximal effect

| SMILES | Potency [1] | Potency [2] | Potency [3] | Potency [4] | Potency [5] | Potency [6] |
| --- | --- | --- | --- | --- | --- | --- |
| Cc1ccc(-c2nn3c(C)nnc3s2)cc1NCc1ccc(-c2cccc(Cl)c2)o1 | 3.18 µM (active) | 3.57 µM (active) | 12.7 µM (active) | 12.7 µM (active) | inactive | 6.34 µM (active) |
| N#Cc1c(-c2ccc(C(=O)c3ccc(O)cc3)cc2)no[n+]1[O-] | 10 µM (active) | 11.3 µM (active) | 15.8 µM (active) | 0.712 µM (active) | inactive | 12.7 µM (active) |
| O=C(Nc1cc(Cc2ccccc2)ccn1)c1ccc(-c2cccc([N+](=O)[O-])c2)o1 | 11.2 µM (active) | 7.08 µM (active) | 7.94 µM (active) | 5.01 µM (active) | inactive |  |
| COc1ccc(C2Nc3ccccc3C(=O)N2CC(C)(C)C)cc1COc1ccc(NC(C)=O)cc1 (configuration not stated) | 11.2 µM (active) | 1.59 µM (active) | 15.8 µM (active) | 31.6 µM (active) | inactive | 25.2 µM (active) |
| CC(C)(C)OC(=O)N1CCN(c2ccc(NCc3cncc(-c4ccc(C#N)cc4)c3)cc2)CC1 | 1.79 µM (active) | 0.634 µM (active) | inactive | inactive | inactive | inactive |
| O=C(CN1C(=O)N/C(=C\c2cccn2-c2cccc(C(=O)O)c2)C1=O)Nc1ccc(F)cc1 | inactive | inactive | inactive | inactive | inactive |  |
| O=c1c(Nc2ccc(Cl)c(Cl)c2)c(Nc2nnc(-c3ccncc3)s2)c1=O | 2 µM (active) | 11.3 µM (active) | 11.2 µM (active) | 3.98 µM (active) | inactive | 8.96 µM (active) |
| COc1ccc(C2Nc3ccccc3C(=O)N2Cc2ccco2)cc1COc1cccc(NC(C)=O)c1 (configuration not stated) | 11.3 µM (active) | 12.7 µM (active) | 11.3 µM (active) | 11.3 µM (active) | inactive | 4 µM (active) |
| CCc1ccc(-n2c(SCc3cccc(F)c3)nc3[nH]ncc3c2=O)cc1 | inactive | inactive | 15.8 µM (active) | inactive |  | 1.82 µM (active) |
| COc1ccc(S(=O)(=O)N2CCN(C(=O)c3ccc([N+](=O)[O-])o3)CC2)cc1 | inactive | inactive | inactive | inactive |  | 10 µM (active) |
| O=Cc1c(-c2ccccc2)no[n+]1[O-] | 14.2 µM (active) | 0.565 µM (active) | 4 µM (active) | 11.3 µM (active) | inactive | 0.504 µM (active) |
| CC(=O)N1CCN(c2ccc(NCc3ccc(-c4ccc(Br)cc4)o3)cc2)CC1 | 0.142 µM (active) | 2.01 µM (active) | 25.2 µM (active) | 2.52 µM (active) | inactive | 5.65 µM (active) |
| CC(C)(C)OC(=O)N1CCN(c2ccc(NCc3ccc(-c4ccccc4F)o3)cc2)CC1 | 1.27 µM (active) | 12.7 µM (active) | inactive | inactive | inactive |  |
| CC(=O)Nc1sc2c(c1-c1cccc(F)c1)CCNC2 | inactive | inactive | inactive | 20.1 µM (active) | inactive | inactive |
| Cn1ncc2c(C(=O)NCC(F)F)cc(-c3cccc(C(F)(F)F)c3)nc21 | inactive | inactive | 0.794 µM (active) | inactive |  | inactive |
| Cc1ccc(-n2c(=O)c3c(cnn3C)n(CC(=O)Nc3ccccc3C)c2=O)cc1 | inactive | inactive | 22.4 µM (active) | inactive |  | inactive |
| COc1ccc(Nc2ncc(C(=O)N3CCN(c4ccc(F)cc4)CC3)c3ccccc23)cc1 | inactive | 15.8 µM (active) | inactive | inactive |  | inactive |
| O=C1Cc2cc(C(=O)c3ccco3)ccc2N1 | 1.01 µM (active) | 0.565 µM (active) | 0.896 µM (active) | 2.52 µM (active) | inactive |  |
| Cc1ccc(OCCn2c(CCNC(=O)c3ccccc3[N+](=O)[O-])nc3ccccc32)cc1 | inactive | inactive | inactive | inactive | inactive |  |
| COc1ccc(N2CCN(c3nc(C(=O)NCc4cccc(C)c4)cs3)CC2)cc1 | inactive | 2.51 µM (active) | inactive | inactive |  | inactive |
| Fc1c(-c2ccc3ncnc(NCc4cccs4)c3c2)ccc2c1OCO2 | inactive | inactive | inactive | inactive | inactive | inactive |
| Cc1ccc(CSc2ccc3nnc(CCNS(=O)(=O)c4ccc(C)cc4)n3n2)cc1 | inactive | inactive |  | inactive |  |  |
| O=C1c2ccccc2C(=O)N1c1cccc2ccncc12 | inactive | inactive | inactive |  | inactive |  |
| COc1cccc(-c2ccc(CNc3ccc(N4CCN(C(=O)OC(C)(C)C)CC4)cc3)o2)c1 | 11.3 µM (active) | 14.2 µM (active) | inactive |  | inactive |  |
| COc1ccc(CC(=O)Nc2c(C(=O)N3CCN(c4ccccc4)CC3)oc3ccccc23)cc1OC | inactive | inactive |  | inactive |  |  |
| CCc1ccc(-n2c(=O)c3cccnc3n2CC(=O)Nc2cc(F)ccc2F)cc1 | inactive | inactive |  | inactive |  |  |
